From PubChem
mIDH1 inhibitor: qHTS for Inhibitors of mutant isocitrate dehydrogenase 1 (IDH1): qHTS | Isocitrate dehydrogenase [NADP] cytoplasmic (Homo sapiens), O75874 | IDH1-R132H enzyme, NADPH consumption, diaphorase/resazurin fluorescence | Potency, µM (top dose mostly 76.6 µM), usual class: inhibitors | hit rate 0.093% among 390,000 | AID 602179, 2012; also: nearly all actives have a fitted effect of over 65% in size
Target sequence (O75874 whole entry R132H, stated change not applied): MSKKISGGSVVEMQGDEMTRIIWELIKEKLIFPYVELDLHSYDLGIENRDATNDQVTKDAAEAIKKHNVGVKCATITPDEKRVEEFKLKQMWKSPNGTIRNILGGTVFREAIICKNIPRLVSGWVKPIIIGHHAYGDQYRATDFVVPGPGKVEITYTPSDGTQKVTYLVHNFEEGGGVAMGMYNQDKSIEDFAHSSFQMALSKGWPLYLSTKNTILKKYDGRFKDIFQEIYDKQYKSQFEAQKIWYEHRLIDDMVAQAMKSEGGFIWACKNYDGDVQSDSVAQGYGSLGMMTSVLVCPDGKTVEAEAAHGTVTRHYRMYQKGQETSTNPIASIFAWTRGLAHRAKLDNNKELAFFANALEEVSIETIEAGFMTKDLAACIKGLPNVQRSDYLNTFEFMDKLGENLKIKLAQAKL
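IDH1-R132H (0.5 ug/mL dispensed) in pH 7.5 Tris buffer was preincubated 30 min with compound, then given a substrate mix of 0.016 mM NADPH and 2 mM alpha-KG for 80 min at room temperature; remaining NADPH was read by diaphorase/resazurin fluorescence.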
rTrxR1 inhibitor: qHTS Assay for Inhibitors of Mammalian Selenoprotein Thioredoxin Reductase 1 (TrxR1): qHTS; Thioredoxin reductase 1, cytoplasmic (Rattus norvegicus), O89049; recombinant rTrxR1, NADPH fluorescence consumption, selenite substrate; Potency, µM (top dose mostly 114 µM), hits mostly inhibitors; hit rate 1% among 390,000; AID 588453, 2011; also: nearly all actives have a fitted effect of over 65% in size
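Rat TrxR1 (90 nM in the dispensed reagent) was pre-reduced with 400 uM NADPH for 5 min at room temperature, then incubated with compound for 15 min. After 400 uM selenite was added, NADPH fluorescence (Ex 340/Em 450 nm) was followed for 8 min.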
GLS inhibitor: qHTS for Inhibitors of Glutaminase (GLS); Glutaminase kidney isoform, mitochondrial (Homo sapiens), O94925; GLS enzymatic activity, qHTS titration; Potency, µM (series often up to 45.5 µM), most hits filed as inhibitors; hit rate 0.21% among 410,000; AID 624170, 2012
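Coupled fluorescence readout: glutamate oxidase/HRP/Amplex Red detect glutamate formed by hKGA from L-glutamine (1 mM solution added). Buffer 45 mM KH2PO4 pH 8.2, 0.02% Tween-20; reads at t0 and 30 min RT.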
PKM2 act: qHTS Assay for Activators of Human Muscle isoform 2 Pyruvate Kinase | Potency, µM (highest dose often 57.5 µM), actives largely listed as activators | Pyruvate kinase PKM (Homo sapiens), P14618 | hit rate 0.34% among 260,000 | purified PKM2, Kinase-Glo ATP luminescence, activation; response scale: 0% is enzyme alone, no compound; also: nearly all actives have a fitted effect of over 55% in size
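ATP formation by purified human PK-M2, quantified via coupled luciferase luminescence after 1 h at room temperature with 0.1 mM ADP and 0.5 mM PEP final.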
TrxR1 substrate: qHTS Assay for Substrates of Mammalian Selenoprotein Thioredoxin Reductase 1 (TrxR1): qHTS | purified TrxR1 substrate turnover, NADPH consumption readout | AID 588456, 2011 | Potency, µM (doses to about 114 µM) | hit rate 0.01% among 390,000; also: nearly all actives have a fitted effect of over 50% in size
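Rat TrxR1, dispensed at 90 nM, was prereduced with 400 uM NADPH (final) for 5 min at ~22 deg C, then incubated with compound 15 min before 400 uM selenite. A first-read NADPH fluorescence drop versus no-compound background flagged substrates.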
LDHA block: qHTS assay for inhibitors of human lactate dehydrogenase; L-lactate dehydrogenase A chain (Homo sapiens), P00338; purified LDHA, NADH/diaphorase-resazurin fluorescence; active compounds read low; activity change, % (values are at about 110 or 230 µM); hit rate 0.15% among 480,000; AID 1347041, 2019; in the data active = activity change below about -30%; inconclusive = mostly about -25% to -30%
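Resorufin fluorescence (ex540/em590), read at 0 and 20 min after diaphorase/resazurin addition, reports the NADH left after a 5 min room-temperature reaction of 2 nM human LDH5 with 0.06 mM NADH and 0.2 mM pyruvate.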
Of the large screens only hits and unclear results are named; the others gave an inactive call. Shown are actives, neighbours in structure and some others; about 1.4% of the full set was active somewhere. Unless noted, calls follow the shape of the dose curve; as a rule, active = well fitted curve in the direction sought with a large enough effect; inconclusive = small, poorly fitted or top-dose-only effect, or another doubt; inactive = no such curve, though single readings can be large; an effect the other way counts as inactive or inconclusive.

CC1CC(C)CN(C(=O)C(C)Cl)C1 (stereo not given)	none (no result: mIDH1 inhibitor, rTrxR1 inhibitor, GLS inhibitor, PKM2 act, TrxR1 substrate)
CN(C)CCCN1C(=O)CSC1c1ccc(Br)cc1 (stereo not given)	none (no result: mIDH1 inhibitor, rTrxR1 inhibitor, GLS inhibitor, PKM2 act, TrxR1 substrate)
CN(C(=O)c1ccno1)c1nnc(-c2ccccn2)s1	rTrxR1 inhibitor 20µM
C#CCOCCOCCOCCNc1nc(N2CCN(C(=O)CCCCCCCCCCNC(=O)[C@H]([C@@H](C)CC)n3cc(CCCCCN)nn3)CC2)nc(N2CCN(C(=O)CCCCCCCCCCNC(=O)[C@H](CCCCN)n3cc(CCCC(=O)O)nn3)CC2)n1	none (no result: PKM2 act)
O=C(CN1C(=O)C(=O)N(Cc2ccco2)C1=O)c1c[nH]c2ccccc12	rTrxR1 inhibitor 14µM
Cc1cc2c(s1)c1cnn(Cc3ccc(F)c(Cl)c3)c(=O)c1n2C	none (no result: mIDH1 inhibitor, rTrxR1 inhibitor, GLS inhibitor, PKM2 act, TrxR1 substrate)
CC(C)C(=O)NCC(=O)O	none (no result: mIDH1 inhibitor, rTrxR1 inhibitor, GLS inhibitor, PKM2 act, TrxR1 substrate)
COc1ccc(CNC(=O)CCS(=O)(=O)c2cccc3nonc23)cc1	rTrxR1 inhibitor 11.2µM
Cc1ccc(C(=O)NN=C(C(C)C)C(C)C)cc1C	none (no result: mIDH1 inhibitor, rTrxR1 inhibitor, GLS inhibitor, PKM2 act, TrxR1 substrate)
O=C(Oc1ccc(OC(=O)c2ccco2)c(S(=O)(=O)c2ccc(Br)cc2)c1)c1ccco1	PKM2 act 4.47µM
NN/C(=C\[N+](=O)[O-])Nc1ccccc1	rTrxR1 inhibitor 15.8µM
CC1(C)CC2(CC(c3ccccc3F)c3ccc(O)c(O)c3O2)NC(=S)N1 (stereo not given)	rTrxR1 inhibitor 2.8µM, GLS inhibitor inconclusive, PKM2 act 2.8µM
CCOC(=O)c1cc(-c2ccco2)nn1-c1ccc(C)cc1	none
S=C(Nc1ccccc1)N1CCCCCC1	none
CS(=O)(=O)c1ncc(Cl)c(C(=O)N2CCN(c3cccc(Cl)c3)CC2)n1	rTrxR1 inhibitor 0.89µM (no result: PKM2 act)
COc1ccc(N2C(=O)CC(Sc3nnc(-c4ccccc4)o3)C2=O)cc1 (stereo not given)	rTrxR1 inhibitor 39.8µM, PKM2 act 20µM (no result: GLS inhibitor)
O=C(Nc1cccc2cccnc12)C(Cl)(Cl)Cl	rTrxR1 inhibitor 28.2µM (no result: mIDH1 inhibitor, GLS inhibitor, PKM2 act)
CN(C)CC(CCC(CN(C)C)C(=O)c1ccccc1)C(=O)c1ccccc1 (stereo not given)	rTrxR1 inhibitor 2.82µM
COc1ccc2[nH]c3c(=O)n(Cc4ccc(C(=O)N5CCCC5)cc4)c(=S)[nH]c3c2c1	GLS inhibitor 10µM
CC(=O)c1cccc(NC(=O)c2ccccc2SC(C)C)c1	none (no result: mIDH1 inhibitor, rTrxR1 inhibitor, GLS inhibitor, PKM2 act, TrxR1 substrate)
CCCCCOC(=O)Nc1ccc(S(=O)(=O)Nn2cnnc2)cc1	PKM2 act 4.47µM
CCCCOC(=O)Nc1ccc(S(=O)(=O)Nc2ncccn2)cc1	none
COc1cc(C(C2C(=O)CC(C)(C)CC2=O)C2C(=O)CC(C)(C)CC2=O)ccc1OC(C)=O	rTrxR1 inhibitor inconclusive (no result: PKM2 act)
Cc1ccc(-c2nnc(Sc3nc4ccccc4o3)c3ccccc23)cc1	none
CC1CCCN(c2ccc(N)cc2C(N)=O)C1 (stereo not given)	GLS inhibitor 7.1µM
COc1cc(C2CC(=O)c3c(C)nc(Nc4ccccc4)nc3C2)cc(OC)c1OC (stereo not given)	none (no result: mIDH1 inhibitor, rTrxR1 inhibitor, GLS inhibitor, PKM2 act, TrxR1 substrate)
COC(=O)c1ccoc1COC(=O)CCc1ccc(-c2ccccc2)o1	none (no result: mIDH1 inhibitor, rTrxR1 inhibitor, GLS inhibitor, PKM2 act, TrxR1 substrate)
Cc1csc(Sc2ccc(C(=O)OCC(=O)Nc3ccc(OC(F)(F)F)cc3)cc2[N+](=O)[O-])n1	none
COC(=O)C1(NC(=O)CCNC(C)=O)CCCCCC1	none (no result: mIDH1 inhibitor, rTrxR1 inhibitor, GLS inhibitor, PKM2 act, TrxR1 substrate)
COc1ccc(/C=C/C(=O)C2C(=O)C=C(C)OC2=O)cc1O (stereo not given)	GLS inhibitor 7.1µM
